Consider one molecule from ChEMBL document CHEMBL1961873, “Compounds: GSK PKIS; Assays: Nanosyn kinase panel” (2012).

For experiment [1], the target named is Protein kinase C gamma type (Homo sapiens) (UniProt P05129). The note with it: at 1 µM.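 Also: each value is an averaged percent inhibition of the enzyme.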
The target of experiment [2] is T1, Protein kinase C iota type (Homo sapiens) (UniProt P41743).
T1 sequence (whole entry): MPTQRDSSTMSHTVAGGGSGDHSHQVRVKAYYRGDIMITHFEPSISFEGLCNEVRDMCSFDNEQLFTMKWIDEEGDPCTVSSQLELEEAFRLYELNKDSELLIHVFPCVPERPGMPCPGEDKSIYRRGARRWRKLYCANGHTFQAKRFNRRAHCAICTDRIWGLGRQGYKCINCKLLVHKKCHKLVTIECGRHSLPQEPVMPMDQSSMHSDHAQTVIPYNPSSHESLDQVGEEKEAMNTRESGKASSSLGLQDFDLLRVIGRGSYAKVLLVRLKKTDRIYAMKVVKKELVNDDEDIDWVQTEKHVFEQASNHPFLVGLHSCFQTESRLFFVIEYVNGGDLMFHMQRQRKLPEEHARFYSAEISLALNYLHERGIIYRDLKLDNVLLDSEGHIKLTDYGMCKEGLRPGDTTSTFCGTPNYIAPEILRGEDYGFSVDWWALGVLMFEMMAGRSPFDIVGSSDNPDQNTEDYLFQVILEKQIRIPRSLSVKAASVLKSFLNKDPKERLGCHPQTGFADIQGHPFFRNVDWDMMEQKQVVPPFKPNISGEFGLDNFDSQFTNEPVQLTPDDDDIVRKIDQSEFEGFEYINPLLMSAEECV
The following applies: at 0.1 µM.

The target of experiment [3] is T1, Protein kinase C iota type (Homo sapiens). The note with it: at 1 µM.
In experiment [4] the target is Protein kinase C theta type (Homo sapiens) (UniProt Q04759). The following applies: at 0.1 µM.
Protein kinase C theta type (Homo sapiens), sequence (Q04759 whole entry, looked up): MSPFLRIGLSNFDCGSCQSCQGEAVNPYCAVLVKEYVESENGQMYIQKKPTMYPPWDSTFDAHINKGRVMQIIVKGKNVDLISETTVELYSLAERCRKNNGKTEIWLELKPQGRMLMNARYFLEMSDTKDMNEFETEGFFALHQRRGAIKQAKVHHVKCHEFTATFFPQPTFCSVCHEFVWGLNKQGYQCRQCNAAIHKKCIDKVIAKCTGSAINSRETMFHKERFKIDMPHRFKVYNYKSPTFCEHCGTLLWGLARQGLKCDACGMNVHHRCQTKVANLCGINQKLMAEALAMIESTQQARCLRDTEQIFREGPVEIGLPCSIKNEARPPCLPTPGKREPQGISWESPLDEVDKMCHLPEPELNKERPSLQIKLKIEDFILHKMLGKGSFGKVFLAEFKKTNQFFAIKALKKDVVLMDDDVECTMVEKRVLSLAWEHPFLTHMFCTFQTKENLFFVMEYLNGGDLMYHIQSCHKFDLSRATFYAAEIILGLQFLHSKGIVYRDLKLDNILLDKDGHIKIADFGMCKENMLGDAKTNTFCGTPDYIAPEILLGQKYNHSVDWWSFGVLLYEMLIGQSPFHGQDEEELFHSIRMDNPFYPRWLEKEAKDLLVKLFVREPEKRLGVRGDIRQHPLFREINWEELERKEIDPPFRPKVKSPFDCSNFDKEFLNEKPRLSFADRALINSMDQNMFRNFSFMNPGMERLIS
For experiment [5] the target is unchanged. The note with it: at 1 µM.
Experiment [6] concerns the target Protein kinase C beta type (Homo sapiens) (UniProt P05771). The following applies: at 0.1 µM.
The target is the same in experiment [7]. The following applies: at 1 µM.
The target in experiment [8] is T2, Serine/threonine-protein kinase D1 (Homo sapiens) (UniProt Q15139).
T2 sequence (whole entry): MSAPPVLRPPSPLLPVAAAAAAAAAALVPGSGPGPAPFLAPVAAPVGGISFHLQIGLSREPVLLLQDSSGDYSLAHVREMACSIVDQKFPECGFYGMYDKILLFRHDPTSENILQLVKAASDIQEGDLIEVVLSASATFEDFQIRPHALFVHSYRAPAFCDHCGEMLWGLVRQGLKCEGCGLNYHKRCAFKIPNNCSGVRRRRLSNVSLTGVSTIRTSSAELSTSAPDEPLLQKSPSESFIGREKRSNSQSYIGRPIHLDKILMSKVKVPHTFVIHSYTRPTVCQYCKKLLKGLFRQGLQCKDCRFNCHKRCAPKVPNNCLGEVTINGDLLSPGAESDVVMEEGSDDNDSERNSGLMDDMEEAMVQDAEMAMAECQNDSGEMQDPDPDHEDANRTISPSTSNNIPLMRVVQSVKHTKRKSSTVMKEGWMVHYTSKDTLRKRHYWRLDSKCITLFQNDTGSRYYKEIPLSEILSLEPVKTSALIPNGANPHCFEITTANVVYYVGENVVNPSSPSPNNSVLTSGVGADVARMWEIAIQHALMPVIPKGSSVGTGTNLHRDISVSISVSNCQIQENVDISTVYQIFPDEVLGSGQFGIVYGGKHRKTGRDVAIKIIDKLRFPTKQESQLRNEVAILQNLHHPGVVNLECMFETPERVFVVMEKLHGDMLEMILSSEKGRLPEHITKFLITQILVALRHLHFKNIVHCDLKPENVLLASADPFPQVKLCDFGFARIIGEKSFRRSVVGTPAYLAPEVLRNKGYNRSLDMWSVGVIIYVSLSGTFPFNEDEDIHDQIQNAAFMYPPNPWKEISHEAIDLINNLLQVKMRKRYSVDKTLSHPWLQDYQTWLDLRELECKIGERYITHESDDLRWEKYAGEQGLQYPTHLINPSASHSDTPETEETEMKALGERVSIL
The note with it: at 0.1 µM.

Experiment [9] addresses T2, Serine/threonine-protein kinase D1 (Homo sapiens). The note with it: at 1 µM.
For experiment [10], the target named is T3, Serine/threonine-protein kinase D2 (Homo sapiens) (UniProt Q9BZL6).
T3 sequence (whole entry): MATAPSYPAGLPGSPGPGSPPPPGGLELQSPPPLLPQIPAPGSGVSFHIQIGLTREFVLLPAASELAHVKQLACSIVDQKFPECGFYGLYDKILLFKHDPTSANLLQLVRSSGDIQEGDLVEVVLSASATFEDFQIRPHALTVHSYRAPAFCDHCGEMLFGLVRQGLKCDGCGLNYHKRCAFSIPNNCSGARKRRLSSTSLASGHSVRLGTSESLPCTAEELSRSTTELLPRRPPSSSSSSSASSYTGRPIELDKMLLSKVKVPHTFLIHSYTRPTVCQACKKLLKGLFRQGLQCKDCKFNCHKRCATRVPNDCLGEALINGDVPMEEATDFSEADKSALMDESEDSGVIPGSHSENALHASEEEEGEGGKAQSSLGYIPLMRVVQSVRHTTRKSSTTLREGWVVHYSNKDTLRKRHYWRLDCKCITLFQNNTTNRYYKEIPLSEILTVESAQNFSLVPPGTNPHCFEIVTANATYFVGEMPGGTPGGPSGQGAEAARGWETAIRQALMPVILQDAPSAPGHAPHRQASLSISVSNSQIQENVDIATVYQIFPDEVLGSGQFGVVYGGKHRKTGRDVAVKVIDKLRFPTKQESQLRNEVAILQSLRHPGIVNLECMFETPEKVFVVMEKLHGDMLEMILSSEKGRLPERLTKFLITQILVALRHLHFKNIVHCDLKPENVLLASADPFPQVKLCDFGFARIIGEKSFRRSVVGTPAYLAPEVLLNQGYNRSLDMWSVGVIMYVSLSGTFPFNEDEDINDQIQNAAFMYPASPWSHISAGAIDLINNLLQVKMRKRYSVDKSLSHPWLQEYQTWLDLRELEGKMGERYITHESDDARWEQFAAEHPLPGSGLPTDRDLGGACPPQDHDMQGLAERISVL
The following applies: at 0.1 µM.

Experiment [11] addresses T3, Serine/threonine-protein kinase D2 (Homo sapiens). The following applies: at 1 µM.
The target in experiment [12] is T4, Serine/threonine-protein kinase D3 (Homo sapiens) (UniProt O94806).
T4 sequence (whole entry): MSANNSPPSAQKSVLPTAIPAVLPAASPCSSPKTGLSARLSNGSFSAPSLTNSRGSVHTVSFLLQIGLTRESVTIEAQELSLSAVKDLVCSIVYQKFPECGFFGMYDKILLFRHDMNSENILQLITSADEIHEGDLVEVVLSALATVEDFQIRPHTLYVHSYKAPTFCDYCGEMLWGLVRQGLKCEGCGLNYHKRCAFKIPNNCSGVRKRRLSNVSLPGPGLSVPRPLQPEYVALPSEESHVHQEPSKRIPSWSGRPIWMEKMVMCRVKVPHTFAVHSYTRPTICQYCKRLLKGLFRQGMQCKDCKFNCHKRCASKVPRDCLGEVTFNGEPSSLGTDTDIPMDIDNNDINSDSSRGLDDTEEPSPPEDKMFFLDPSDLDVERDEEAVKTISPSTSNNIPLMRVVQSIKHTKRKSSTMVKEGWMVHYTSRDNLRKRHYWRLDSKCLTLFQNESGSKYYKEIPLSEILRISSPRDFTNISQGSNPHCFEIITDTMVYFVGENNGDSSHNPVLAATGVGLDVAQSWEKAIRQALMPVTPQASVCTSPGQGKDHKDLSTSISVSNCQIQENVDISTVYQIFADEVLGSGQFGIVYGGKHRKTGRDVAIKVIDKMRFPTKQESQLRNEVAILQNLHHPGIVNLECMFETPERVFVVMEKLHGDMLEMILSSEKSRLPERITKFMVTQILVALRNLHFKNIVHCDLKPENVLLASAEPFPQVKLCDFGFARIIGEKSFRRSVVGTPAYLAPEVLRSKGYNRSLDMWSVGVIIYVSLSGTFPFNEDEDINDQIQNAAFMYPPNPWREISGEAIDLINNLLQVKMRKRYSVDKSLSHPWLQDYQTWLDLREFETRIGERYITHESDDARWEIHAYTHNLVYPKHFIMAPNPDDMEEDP
The following applies: at 0.1 µM.

Experiment [13] addresses T4, Serine/threonine-protein kinase D3 (Homo sapiens). The note with it: at 1 µM.
Experiment [14] has as its target T5, cGMP-dependent protein kinase 1 (Homo sapiens) (UniProt Q13976).
T5 sequence (whole entry): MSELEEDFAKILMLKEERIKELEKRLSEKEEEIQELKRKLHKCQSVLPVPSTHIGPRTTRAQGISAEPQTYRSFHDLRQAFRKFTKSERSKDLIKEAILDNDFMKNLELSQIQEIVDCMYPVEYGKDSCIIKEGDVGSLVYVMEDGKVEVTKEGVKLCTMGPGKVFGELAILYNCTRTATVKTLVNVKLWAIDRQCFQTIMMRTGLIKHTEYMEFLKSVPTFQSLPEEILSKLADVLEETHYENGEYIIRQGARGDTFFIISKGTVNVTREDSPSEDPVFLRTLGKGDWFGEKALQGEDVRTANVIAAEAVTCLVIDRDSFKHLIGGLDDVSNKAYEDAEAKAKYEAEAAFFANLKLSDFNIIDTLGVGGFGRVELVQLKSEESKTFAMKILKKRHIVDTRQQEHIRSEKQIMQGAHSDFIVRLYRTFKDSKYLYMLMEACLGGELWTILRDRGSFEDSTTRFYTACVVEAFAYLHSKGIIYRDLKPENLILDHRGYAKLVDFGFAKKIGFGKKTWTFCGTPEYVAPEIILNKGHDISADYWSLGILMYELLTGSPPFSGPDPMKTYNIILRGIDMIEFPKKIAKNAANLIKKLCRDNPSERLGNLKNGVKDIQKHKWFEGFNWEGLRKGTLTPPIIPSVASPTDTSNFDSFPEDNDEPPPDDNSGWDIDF
The following applies: at 0.1 µM.

For experiment [15], the target named is T5, cGMP-dependent protein kinase 1 (Homo sapiens). The following applies: at 1 µM.
Experiment [16] deals with T6, cGMP-dependent protein kinase 2 (Homo sapiens) (UniProt Q13237).
T6 sequence (whole entry): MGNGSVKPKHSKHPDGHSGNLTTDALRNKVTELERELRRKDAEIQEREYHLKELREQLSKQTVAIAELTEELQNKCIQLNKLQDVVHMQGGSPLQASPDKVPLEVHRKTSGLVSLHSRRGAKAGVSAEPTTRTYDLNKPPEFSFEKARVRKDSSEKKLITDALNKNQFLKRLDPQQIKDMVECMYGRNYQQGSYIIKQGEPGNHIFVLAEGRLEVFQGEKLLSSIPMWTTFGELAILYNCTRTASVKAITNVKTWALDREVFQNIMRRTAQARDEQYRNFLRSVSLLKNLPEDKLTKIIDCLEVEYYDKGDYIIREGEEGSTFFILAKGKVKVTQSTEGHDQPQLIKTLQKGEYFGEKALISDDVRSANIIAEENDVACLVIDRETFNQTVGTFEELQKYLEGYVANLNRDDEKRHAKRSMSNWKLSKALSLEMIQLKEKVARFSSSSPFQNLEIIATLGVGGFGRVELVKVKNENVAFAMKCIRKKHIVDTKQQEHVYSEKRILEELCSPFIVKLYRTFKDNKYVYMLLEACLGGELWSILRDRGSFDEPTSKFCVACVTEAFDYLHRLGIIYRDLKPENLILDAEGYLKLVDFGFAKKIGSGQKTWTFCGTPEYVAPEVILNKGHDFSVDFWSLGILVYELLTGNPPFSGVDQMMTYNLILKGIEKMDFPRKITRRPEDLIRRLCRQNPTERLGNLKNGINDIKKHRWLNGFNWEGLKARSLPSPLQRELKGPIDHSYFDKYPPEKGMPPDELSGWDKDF
The note with it: at 0.1 µM.

For experiment [17], the target named is T6, cGMP-dependent protein kinase 2 (Homo sapiens). The note with it: at 1 µM.
Experiment [18] addresses T7, cAMP-dependent protein kinase catalytic subunit PRKX (Homo sapiens) (UniProt P51817).
T7 sequence (whole entry): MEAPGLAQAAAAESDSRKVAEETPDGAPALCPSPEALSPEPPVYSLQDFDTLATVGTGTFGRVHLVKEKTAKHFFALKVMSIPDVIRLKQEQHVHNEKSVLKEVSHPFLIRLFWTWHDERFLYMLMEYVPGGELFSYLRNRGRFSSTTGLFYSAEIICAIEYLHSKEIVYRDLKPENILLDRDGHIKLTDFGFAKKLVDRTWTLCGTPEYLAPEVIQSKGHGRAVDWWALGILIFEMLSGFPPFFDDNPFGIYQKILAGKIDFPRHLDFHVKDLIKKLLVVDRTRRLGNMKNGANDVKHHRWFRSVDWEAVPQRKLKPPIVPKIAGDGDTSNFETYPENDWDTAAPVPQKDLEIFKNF
The following applies: at 0.1 µM.

The target of experiment [19] is T7, cAMP-dependent protein kinase catalytic subunit PRKX (Homo sapiens). The following applies: at 1 µM.
Experiment [20] concerns the target Rho-associated protein kinase 1 (Homo sapiens) (UniProt Q13464). The following applies: at 0.1 µM.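 Also: values are mean percent inhibition of ROCK1.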

Protein kinase C beta type (Homo sapiens), sequence (P05771 2-671 limits assumed): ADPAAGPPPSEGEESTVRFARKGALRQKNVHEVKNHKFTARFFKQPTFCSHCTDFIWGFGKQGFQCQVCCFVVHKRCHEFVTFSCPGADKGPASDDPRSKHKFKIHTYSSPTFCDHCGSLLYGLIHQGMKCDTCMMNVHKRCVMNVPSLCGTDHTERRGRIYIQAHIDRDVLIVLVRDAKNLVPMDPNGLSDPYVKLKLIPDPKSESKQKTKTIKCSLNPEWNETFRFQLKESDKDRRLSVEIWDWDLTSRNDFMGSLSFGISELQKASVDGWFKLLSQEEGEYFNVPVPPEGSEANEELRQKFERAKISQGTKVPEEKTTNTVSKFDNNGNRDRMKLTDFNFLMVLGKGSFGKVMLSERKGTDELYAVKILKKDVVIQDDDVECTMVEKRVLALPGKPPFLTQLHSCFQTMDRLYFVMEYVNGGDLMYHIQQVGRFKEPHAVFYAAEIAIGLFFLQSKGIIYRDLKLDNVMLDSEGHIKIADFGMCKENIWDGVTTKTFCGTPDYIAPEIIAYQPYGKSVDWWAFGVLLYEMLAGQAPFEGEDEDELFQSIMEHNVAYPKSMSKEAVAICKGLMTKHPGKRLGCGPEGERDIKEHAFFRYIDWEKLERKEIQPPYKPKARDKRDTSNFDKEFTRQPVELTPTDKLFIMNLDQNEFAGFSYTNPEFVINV
Rho-associated protein kinase 1 (Homo sapiens), sequence (Q13464 2-1354 limits assumed): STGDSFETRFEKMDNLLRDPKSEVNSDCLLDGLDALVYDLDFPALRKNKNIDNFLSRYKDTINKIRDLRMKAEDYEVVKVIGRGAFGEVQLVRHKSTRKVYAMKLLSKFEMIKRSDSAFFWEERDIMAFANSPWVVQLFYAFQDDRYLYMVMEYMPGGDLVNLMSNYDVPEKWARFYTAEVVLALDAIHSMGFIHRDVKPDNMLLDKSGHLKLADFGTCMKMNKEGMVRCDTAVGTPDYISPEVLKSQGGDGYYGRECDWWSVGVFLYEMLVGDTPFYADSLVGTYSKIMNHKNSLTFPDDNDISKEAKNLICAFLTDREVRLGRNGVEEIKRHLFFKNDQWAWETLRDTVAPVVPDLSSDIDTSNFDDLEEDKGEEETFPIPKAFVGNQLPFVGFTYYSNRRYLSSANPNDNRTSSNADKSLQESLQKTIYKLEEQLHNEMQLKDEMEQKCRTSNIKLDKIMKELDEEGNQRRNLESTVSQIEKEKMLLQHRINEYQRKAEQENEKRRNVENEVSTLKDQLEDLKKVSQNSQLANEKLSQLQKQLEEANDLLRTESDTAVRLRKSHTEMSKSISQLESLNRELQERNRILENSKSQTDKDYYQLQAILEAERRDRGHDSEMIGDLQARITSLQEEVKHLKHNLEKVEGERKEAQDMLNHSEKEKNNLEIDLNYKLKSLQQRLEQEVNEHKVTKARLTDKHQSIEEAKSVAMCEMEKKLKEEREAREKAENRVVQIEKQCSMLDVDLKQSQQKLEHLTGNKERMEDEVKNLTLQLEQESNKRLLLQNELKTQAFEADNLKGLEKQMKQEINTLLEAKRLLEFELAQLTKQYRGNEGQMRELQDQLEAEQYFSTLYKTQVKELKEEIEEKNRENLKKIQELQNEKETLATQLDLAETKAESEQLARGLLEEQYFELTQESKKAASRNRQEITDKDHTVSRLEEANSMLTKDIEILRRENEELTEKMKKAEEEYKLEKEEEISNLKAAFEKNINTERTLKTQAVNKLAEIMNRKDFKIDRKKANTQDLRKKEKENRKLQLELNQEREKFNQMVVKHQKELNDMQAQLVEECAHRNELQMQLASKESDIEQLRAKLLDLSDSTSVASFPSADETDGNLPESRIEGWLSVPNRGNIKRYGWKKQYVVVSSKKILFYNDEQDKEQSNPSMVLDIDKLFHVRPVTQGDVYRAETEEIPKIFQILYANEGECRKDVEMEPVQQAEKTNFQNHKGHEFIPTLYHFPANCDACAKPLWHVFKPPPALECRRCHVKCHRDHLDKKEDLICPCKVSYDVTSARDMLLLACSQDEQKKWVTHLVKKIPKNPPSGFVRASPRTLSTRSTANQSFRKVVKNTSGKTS

As for `Cc1ccc2c(-c3ccnc(Nc4ccccc4)n3)c(-c3ccc(F)cc3)nn2n1`, the inhibition (usually the relative decrease from the control value, in per cent) in experiment [1] stood at 2.17%; in experiment [2], 1.43%; in [3], 3.68%; in experiment [4] it was 1.21%; in experiment [5], 1.16%; in [6] it was 1.79%. Moreover, the inhibition came out at 12.3% in experiment [7]; 10.1% in [8]; 70.6% in [9]; 24.6% in experiment [10]; 87% in experiment [11]; 18.6% in experiment [12]. The inhibition in experiment [13] came to 80.7%; in experiment [14], 1.32%; in experiment [15] it was 2.92%; in [16], 3.01%; in [17] it was 2.49%; in experiment [18], 1.83%. The values for the inhibition in experiment [19] and in experiment [20] were -0.36% and 1.01%, respectively.
